Experimental data reported in PubChem BioAssay (NCATS).
“And” between values parts separate entries of the source, which are not always exact repeats. Identical values can stand only once. Results filed as inconclusive are left out. The source made the active and inactive calls. Calls follow the shape of the dose curve; as a rule, active = well fitted inhibition curve with a large enough effect; inconclusive = small, poorly fitted or top-dose-only effect; inactive = flat fitted curve, though single readings scatter.

What was measured:
[1] = test system: CRL-7250; assay: Cytotoxic Profiling of Annotated Libraries Using Quantitative High-Throughput Screening (AID 1296008); settings: Five cell lines viability, CellTiter-Glo ATP luminescence, 48-72 h; max response: stronger effect = lower value; as to max response: % is scaled to controls: 0 for no effect and ±100 for the full control effect
Procedure, shortened: (§1)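 Compounds were pin-transferred onto cells and incubated 48 or 72 hr at 37 degree Celsius, 95% humidity. CellTiter-Glo was added, plates sat 10 min at room temperature, then ATP-coupled luminescence was imaged as the viability read-out.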

[2] = test system: HEK293; assay: as above; settings: Five cell lines viability, CellTiter-Glo ATP luminescence, 48-72 h; max response: stronger effect = lower value
Procedure, shortened: as §1

[3] = test system: HaCat; assay: as above; settings: Five cell lines viability, CellTiter-Glo ATP luminescence, 48-72 h; max response: stronger effect = lower value
Procedure, shortened: as §1

[4] = test system: NIH3T3; assay: as above; settings: Five cell lines viability, CellTiter-Glo ATP luminescence, 48-72 h; max response: stronger effect = lower value
Procedure, shortened: as §1

[5] = test system: SC27B; assay: qHTS profiling for inhibitors of Plasmodium falciparum proliferation (AID 504749); settings: P. falciparum in erythrocytes, SYBR Green DNA, 72 h; series mostly up to 28.7 µM
Procedure, shortened: (§2)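 Fluorescence of SYBR Green-bound parasite DNA, read at 485/535 nm, served as the growth measure. Infected erythrocytes were cultured with compound 72 h; artemisinin (0.29 uM) and DMSO wells defined the normalization range.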

[6] = test system: TAB109; assay: as above; settings: P. falciparum in erythrocytes, SYBR Green DNA, 72 h; series mostly up to 28.7 µM
Procedure, shortened: as §2

[7] = test system: TAB113; assay: as above; settings: P. falciparum in erythrocytes, SYBR Green DNA, 72 h; series mostly up to 28.7 µM
Procedure, shortened: as §2

[8] = test system: TAB165; assay: as above; settings: P. falciparum in erythrocytes, SYBR Green DNA, 72 h; series mostly up to 28.7 µM
Procedure, shortened: as §2

[9] = test system: W2; assay: as above; settings: P. falciparum in erythrocytes, SYBR Green DNA, 72 h; series mostly up to 28.7 µM
Procedure, shortened: as §2

[10] = test system: KB-3-1; assay: Cytotoxic Profiling of Annotated Libraries Using Quantitative High-Throughput Screening (AID 1296008); settings: Five cell lines viability, CellTiter-Glo ATP luminescence, 48-72 h; max response: stronger effect = lower value; as to max response: % is scaled to controls: 0 for no effect and ±100 for the full control effect
Procedure, shortened: as §1
Also: nearly all actives have a fitted effect of over 60% in size.
Potency is read from the fitted curve at half-maximal effect.

CCCCCCCC/C=C/C(=O)O
inactive: outcome [1] | max response [2] 0.673% | outcome [3] | max response [4] 2.83%

Cc1c(Nc2ncccc2C(=O)O)cccc1C(F)(F)F
inactive: Potency [5] | Potency [6] | Potency [7] | Potency [8] | Potency [9] | max response [1] -2.3% | max response [2] -18.7% | max response [3] 1.65% | max response [10] -9.8% | max response [4] -21.5%

CN1[C@@H]2CC[C@H]1CC(OC(=O)C(CO)c1ccccc1)C2 (stereo partly drawn)
inactive: Potency [5] | Potency [6] | Potency [7] | Potency [8] | Potency [9] | max response [1] -9.68% | max response [2] 2.75% | max response [3] -9.85% | max response [10] -5.74% and -6.73% and 8.38% | max response [4] 3.27%

Nc1ccc(O)c(C(=O)O)c1
inactive: Potency [5] | Potency [6] | Potency [7] | Potency [8] | Potency [9] | outcome [1] | max response [2] -8.37% | outcome [3] | outcome [4]

O=C(O)Cc1ccc(-c2ccccc2)cc1
inactive: Potency [5] | Potency [6] | Potency [7] | Potency [8] | Potency [9] | max response [1] -1.48% | max response [2] -6.63% | max response [3] -10.6% | max response [10] -5.98% | max response [4] -5.58%

CCOc1ccc2nc(S(N)(=O)=O)sc2c1
inactive: Potency [5] | Potency [6] | Potency [7] | Potency [8] | Potency [9] | max response [1] -14% | max response [2] -2.22% | max response [3] -4.97% | max response [10] 8.76% | outcome [4]

C=CCCCCCCCCC(=O)O
inactive: Potency [5] | Potency [6] | Potency [7] | Potency [8] | Potency [9] | max response [1] 3.74% | outcome [2] | max response [3] 0.628% | max response [10] 1.18% | max response [4] 0.287%

CC(C)(C)c1nnc(NS(=O)(=O)c2ccc(N)cc2)s1
inactive: max response [1] 2.87% | max response [2] -1.6% | outcome [3] | max response [4] -3.74%

C[N+]1(C)[C@@H]2CC(OC(=O)[C@H](CO)c3ccccc3)C[C@H]1[C@@H]1O[C@@H]12 (stereo partly drawn)
inactive: outcome [1] | outcome [2] | outcome [3] | max response [4] 4.27%

COc1cccc2c1C(=O)c1c(O)c3c(c(O)c1C2=O)C[C@@](O)(C(=O)CO)C[C@@H]3O[C@H]1C[C@H](N)[C@H](O[C@@H]2CCCCO2)[C@H](C)O1
active: Potency [1] 2.37 µM | Potency [2] 0.0841 µM | Potency [3] 0.0531 µM | Potency [4] 0.188 µM

CN(C)c1ccc(C(=C2C=CC(=[N+](C)C)C=C2)c2ccccc2)cc1
active: Potency [6] 12.6 µM | Potency [8] 5.01 µM | Potency [9] 1.35 µM | Potency [1] 0.0841 µM | Potency [2] 0.0944 µM | Potency [3] 0.266 µM | Potency [4] 0.237 µM
inactive: Potency [5] | max response [10] -1.13%

CCC1C(=O)OCC1Cc1cncn1C (stereo not drawn)
inactive: Potency [5] | Potency [6] | Potency [7] | Potency [8] | Potency [9] | outcome [1] | max response [2] 0.743% | max response [3] 0.604% | max response [10] -11.4% | max response [4] -5.1%

C[C@H](O)[C@H](O)[C@H]1CNc2nc(N)[nH]c(=O)c2N1
inactive: outcome [1] | outcome [2] | max response [3] 1.87% | outcome [4]

COc1cc(/C=C/C(=O)N2CCN(CC(=O)N3CCCC3)CC2)cc(OC)c1OC
inactive: Potency [5] | Potency [6] | Potency [7] | Potency [8] | Potency [9] | max response [1] -2.29% | max response [2] 1.99% | outcome [3] | outcome [4]

CN1CC(=O)N/C1=N/C(=O)Nc1cccc(Cl)c1
inactive: max response [1] 2.65% | outcome [2] | outcome [3] | max response [4] -0.466%

O=C(O)CC1CC(c2ccccc2)=NO1 (stereo not drawn)
inactive: max response [1] -3.03% | max response [2] 0.396% | max response [3] -1.53% | max response [4] -6.76%

c1ccc2sc(SSc3nc4ccccc4s3)nc2c1
inactive: Potency [5] | Potency [6] | Potency [7] | Potency [8] | Potency [9] | max response [1] 1.15% | max response [2] 3.28% | max response [3] -2.36% | max response [4] 3.25%

c1ccc2sc(SN3CCOCC3)nc2c1
inactive: Potency [5] | Potency [7] | outcome [1] | outcome [2] | outcome [3] | max response [10] 0.575% | max response [4] 0.685%

CN(CCCOc1ccc(Cc2ccccc2)cc1)CCC(=O)O
inactive: max response [1] 2.73% | max response [2] -4.43% | max response [3] -16.1% | outcome [4]

O=C(O)Cc1ccc2c(c1)C(=O)c1ccccc1CO2
inactive: outcome [1] | max response [2] -3.93% | max response [3] 4.48% | outcome [4]

CCCCCCCCCCCCCCCC(=O)OC(C)C
inactive: Potency [5] | Potency [6] | Potency [7] | Potency [8] | Potency [9] | max response [1] 3.48% | max response [2] -10.5% | max response [3] -20.5% | max response [10] 12.9% | outcome [4]

CCNc1nc2c(ncn2[C@H]2C[C@H](O)[C@@H](CO)O2)c(=O)[nH]1
inactive: max response [1] 0.139% | outcome [2] | max response [3] -28.7% | outcome [4]

COc1ccnc2c1CCCCC2S(=O)c1nc2ccccc2[nH]1 (stereo not drawn)
inactive: max response [1] -8.92% | max response [2] -19.1% | outcome [3] | max response [4] -4.2%

CCCCCCCCCCCCOCCO
inactive: max response [1] -9.14% | max response [2] -2.23% | max response [3] -12.4% | max response [4] 1.59%

COC(=O)[C@H]1[C@H]2C[C@@H]3c4[nH]c5cc(OC)ccc5c4CCN3C[C@H]2C[C@@H](OC(=O)/C=C/c2cc(OC)c(OC)c(OC)c2)[C@@H]1OC
inactive: max response [1] -14.2% | max response [2] -6.09% | outcome [3] | outcome [4]

O=Cc1ccc(O)c(O)c1O
active: Potency [2] 26.6 µM
inactive: outcome [3]

O=C(O)c1ccccc1Nc1cccc(C(F)(F)F)c1
inactive: Potency [5] | Potency [6] | Potency [7] | Potency [8] | Potency [9] | max response [1] 0.849% | max response [2] 3.56% | max response [4] -2.26%

CCCOC(=O)c1ccc(O)cc1
inactive: Potency [5] | Potency [6] | Potency [7] | Potency [8] | Potency [9] | max response [1] 4.61% | max response [2] -6.34% | max response [4] 3.51%

O=C1CN(/N=C/c2ccc([N+](=O)[O-])o2)C(=O)N1
inactive: outcome [1] | max response [3] 1.83% | max response [10] -3.33% | outcome [4]

Clc1ccccc1-c1nc(-c2ccncc2)no1
inactive: Potency [5] | Potency [7] | max response [1] -4.27% | outcome [3] | max response [10] 12%

O=C(O)Cc1cccc(-c2cc(CCCCCCc3ccc(O[C@H]4O[C@H](CO)[C@@H](O)[C@H](O)[C@@H]4O)c(-c4cccc(CC(=O)O)c4)c3)ccc2O[C@H]2O[C@H](CO)[C@@H](O)[C@H](O)[C@@H]2O)c1
inactive: max response [2] 1.99% | max response [3] -11.5% | outcome [10] | max response [4] 2.37%

CS(=O)(=O)c1ccc(-n2nc(C(F)(F)F)cc2-c2ccc(F)cc2)cc1
inactive: max response [2] 1.42% | outcome [3] | max response [10] -2.3% | max response [4] -2.48%

CC(N)C(=O)OC(C)(C)Cc1ccc(Cl)cc1 (stereo not drawn)
active: Potency [9] 4.26 µM
inactive: max response [1] 4.4% | outcome [3] | max response [4] -1.5%

c1ccc(CCNc2nc(-c3ccccc3)cs2)cc1
active: Potency [2] 11.9 µM
inactive: outcome [3] | max response [4] -13.6%

CCCCC1C(=O)N(c2ccccc2)N(c2ccc(O)cc2)C1=O (stereo not drawn)
active: Potency [2] 4.73 µM | Potency [4] 15 µM
inactive: max response [10] -9.78%

Fc1ccc2[nH]c(CN3CCN(c4ccccn4)CC3)cc2c1
inactive: max response [1] -22.3% | max response [10] -22.6% | max response [4] -28.5%

COc1ccc(-c2cc(=S)ss2)cc1
inactive: Potency [6] | Potency [9] | max response [1] -2.86% | outcome [3] | outcome [4]

Cc1c(C(=O)O)c(O)cc2c1C(=O)c1c(O)c([C@@H]3O[C@H](CO)[C@@H](O)[C@H](O)[C@H]3O)c(O)c(O)c1C2=O
inactive: max response [2] -35.5% | max response [10] -19.3% | max response [4] -21.1%

CNC(=O)c1c(I)c(NC(=O)CCCCC(=O)Nc2c(I)c(C(=O)O)c(I)c(C(=O)NC)c2I)c(I)c(C(=O)O)c1I
inactive: max response [1] -5.95% | max response [2] -10.9% | max response [4] -3.88%

Cc1onc(-c2c(F)cccc2Cl)c1C(=O)N[C@@H]1C(=O)N2[C@@H]1SC(C)(C)[C@@H]2C(=O)O
inactive: max response [1] -6.01% | outcome [2] | max response [10] 3.63% and 6.4% | outcome [10] | max response [4] -7.78%

COC(=O)c1nc(Cl)c(Cl)nc1N
active: Potency [1] 5.31 µM | Potency [2] 0.841 µM | Potency [4] 10.6 µM

CCCCCCCCCCCCCCCCCC(=O)O
inactive: Potency [5] | Potency [7] | Potency [8] | Potency [9] | outcome [2] | outcome [3] | max response [4] -5.96%

COC(=O)C1=C(C)NC(C)=C(C(=O)OCC(C)=O)C1c1ccccc1[N+](=O)[O-] (stereo not drawn)
inactive: outcome [2] | outcome [3] | max response [4] -4.97%

CN1[C@@H]2CC[C@H]1CC(OC(c1ccccc1)c1ccccc1)C2 (stereo partly drawn)
active: Potency [8] 11.2 µM | Potency [9] 1.9 µM
inactive: Potency [5] | max response [1] 0.151% | max response [2] -16.7% | outcome [3] | max response [4] -0.104%

N=C1N=C(N)c2cc3ccccc3cc21
active: Potency [1] 17.2 µM | Potency [2] 19.3 µM | Potency [4] 10.9 µM

CCCCN(CC)c1nc(C)nc2c1c(C)cn2-c1c(C)cc(C)cc1C
inactive: max response [1] -5.83% | max response [3] 4.42% | max response [10] -14.3% | max response [4] -2.65%

CC1(C)S[C@@H]2[C@H](NC(=O)[C@H](N)c3ccc(O)cc3)C(=O)N2[C@H]1C(=O)O
inactive: max response [1] -12.2% | outcome [2] | outcome [4]

Cc1cc(O)c2ccccc2c1O
active: Potency [9] 9.53 µM
inactive: Potency [5] | Potency [6] | Potency [7] | Potency [8] | max response [1] -18% | outcome [3]

O=C(OCc1ccccc1)c1ccccc1
inactive: Potency [5] | Potency [6] | Potency [7] | Potency [8] | Potency [9] | max response [2] -2.07% | max response [3] 4.92% | max response [10] 3.34% | max response [4] 0.848%

COc1ccc(/C=C/C(=O)Nc2ccccc2C(=O)O)cc1OC
inactive: Potency [5] | Potency [6] | Potency [7] | Potency [8] | max response [1] 2.22% | max response [2] 0.531% | max response [10] -5.53% and 8.2% | max response [4] -8.92%
